Growth data for 40 molecules are collected here from PubChem BioAssay (NCI).

Compounds without any hit were thinned out: in the full panel of roughly 83,000, 20% have a hit.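 Method: cells in 96-well plates; compound added at one concentration; 48 h incubation; percent growth measured; values under 10 scored active.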 Values without a mark were called inactive. Calls of active or inactive are those of the source.

This assay deals with HL-60(TB) leukemia. Nature of the assay: NCI-60 one-dose screen, 48 h (100 = growth as untreated, 0 = no growth, -100 = all killed). Conditions: 10 µM unless noted.
As to `COc1ccc(C/C(C)=C(\c2ccc(OCCN3CCCCCC3)cc2)c2ccc(OC(=O)C3CCCCC3)cc2)cc1`, the growth is 17.1%. For `COc1cc(NCCCN)c2ncccc2c1`, the growth was 68%.

Consider `COC(=O)CCc1cc(O)c2c(c1)[C@@H](C(=O)OC)[C@H](c1ccc(O)c(O)c1)O2`, for which the growth was 9.9% (active). For the molecule `CCCCCCCCCCCCCCCCC(=O)O`, the growth was 101%. For the molecule `Clc1nc(Cl)c2ncn(C/C=C\Cn3cnc4c(Cl)nc(Cl)nc43)c2n1`, the growth is -70.2% (active). Take `Nc1ccc(Sc2ccc3c4c2cccc4c(=O)n2c4ccccc4nc32)cc1`: the growth is 18.2%. Consider `COc1ccc(/C(C#N)=C/c2cccc(OC)c2OC)cc1`, for which the growth was 76.7%. `COc1ccc(NC(=O)Nc2ccc(Nc3nc(C)cc(Nc4ccc(C)cc4)n3)cc2)cc1`: the growth was -55.4% (active).

Regarding `O=C1/C(=C/c2ccc(Cl)cc2)CN(Cc2cn(CCCNc3ccnc4cc(Cl)ccc34)nn2)C/C1=C\c1ccc(Cl)cc1`, the growth is -46.7% (active).

For the molecule `Cc1ccc(C)c2c(C)c(C(=O)Nc3cccc(-n4cccn4)c3)oc12`, the growth is 87.9% [50 µM].

As to `Fc1cc(C(F)(F)F)ccc1-c1cncnc1NC1CCCCCC1`, the growth is 86.4%.

Take `Cc1cccc(OCC(O)CN2CCN(c3ccc(Cl)cc3)CC2)c1` (stereo not given): the growth was 97.9%. As for `O=[N+]([O-])c1ccc(NC(=S)N/N=C/c2cc3ccccc3n3nnnc23)cc1`, the growth is 27.4%.

Regarding `O=C(/C(=C/c1ccc([N+](=O)[O-])cc1)c1ccccc1)c1ccccc1`, the growth is 16.9%. With `CCCCCC(=C/c1ccccc1)/C=N/N=C(N)N`, the growth is -30.2% (active). With `CC12CC(C#N)CCC1O2` (stereo not given), the growth was 101%. Under `O=C(Nc1cccc(C2=NCCN2)c1)c1ccc(N=Nc2ccc(C(=O)Nc3cccc(C4=NCCN4)c3)cc2)cc1` stands 42.5%; under `COc1cc(/C=C/C(=O)c2cc(-c3ccc(C(F)(F)F)cc3)ccc2O)cc(OC)c1OC`, 13.9%. As to `CC(=O)O[C@H]1CC[C@]2(C)[C@H]3CC=C4[C@@H]5CC(C)(C)CC[C@]5(C(=O)OCC(COC(=O)C(Cl)Cl)(COC(=O)C(Cl)Cl)NC(=O)C(Cl)Cl)CC[C@@]4(C)[C@]3(C)CC[C@H]2C1(C)C`, the growth was 33.1%.

For `Cc1cc2nc(CO)[nH]c2cc1C`, the growth is 89.7%. For the molecule `COC(OC)c1ccccc1`, the growth was 77.6%. Turning to `COc1ccc(-c2cc(-c3ccc(OC)cc3)nc(NCCCNc3ccnc4cc(Cl)ccc34)n2)cc1`, the growth is -37.7% (active). On to `Cc1ccccc1-c1nc(C(Cl)Cl)nc2cc(-c3ccccc3)nn12`, for which the growth was 92%. As to `CC(=O)[C@H]1CC[C@H]2[C@@H]3CC[C@@H]4CC=C(C=O)C[C@]4(C)[C@H]3CC[C@]12C`, the growth is 78.2%. Under `C#CC#CC#CC#CC#CC#CC#CC#CC[C@@H]1OC[C@@H](COC(=O)O[C@@H](C(=O)O[C@H]2C[C@@]3(O)[C@@H](OC(=O)c4ccccc4)[C@@H]4[C@]5(OC(C)=O)CO[C@@H]5C[C@H](O)[C@@]4(C)C(=O)[C@H](OC(C)=O)C(=C2C)C3(C)C)[C@@H](NC(=O)c2ccccc2)c2ccccc2)O1` stands 2.63% (active). In the case of `CC[C@@H](C)[C@H](NC(=O)Cn1cc(CNC(=O)[C@@H](NC(=O)OCc2ccccc2)C(C)C)nn1)C(=O)O` it was 113%; in that of `CCCCCCCCCCOC(C)=O`, 107%; in that of `COc1ccc(/C=N/NC(N)=S)cc1`, 88.9%. For the molecule `COc1cc(C2CC(=O)Nc3c2cnn3Cc2ccco2)cc2c1OCCO2` (stereo not given), the growth is 25.6%. Under `CC1CCC(C)N(C)C1` (stereo not given) stands 96.2%. For `[N-]=[N+]=NCc1ncc(-c2ccc(C(F)(F)F)cc2)c(NC2CCCCCC2)n1`, the growth was 43.4% [50 µM].

For `O=S(=O)(Nc1ccc(F)cc1F)c1ccc(-c2cnc(C3CC3)o2)cc1`, the growth was 1% (active).

Regarding `COc1ccc(-c2nc(SCC(=O)Nc3nc4ccc(C)cc4s3)[nH]c(=O)c2C#N)cc1OC`, the growth was 105%. For `CC(C)CC(=O)C(CCc1ccccn1)C(C)C` (stereo not given), the growth was 108%. Take `COc1cccc(Nc2nccc(Nc3ccc4[nH]ncc4c3)n2)c1`: the growth was -62.3% (active). With `COc1ccc(/C=C2\Oc3cc(OCCCCCN4CCCCC4)ccc3C2=O)cc1OC`, the growth is 97.8%. As to `CN=C(NC)N/N=C(C)\C=N\NC(=NC)NC`, the growth is 99%. For the molecule `O=C(NCCCCO)c1cncnc1Nc1ccc2c(ccn2Cc2cccc(F)c2)c1`, the growth is 100%.

For `COc1cccc(C2=NN3C(C2)c2ccccc2OC3c2ccc(/C=C3\SC(=O)NC3=O)cc2)c1` (stereo not given), the growth was 100%. Consider `COc1cc(/C=C/C(=O)c2c(-c3ccc(F)cc3)nc3sc(C)nn23)cc(OC)c1OC`, for which the growth is 12%.
